Sfp PPTase inh – inhibitors of Bacillus subtilis Sfp phosphopantetheinyl transferase. Q9F4F7. Biochemical Sfp PPTase activity, qHTS. Potency, µM, for the others: largest response in the series, negative = inhibition, hits mostly inhibitors. 310,000 compounds, 3.5% hits. AID 1490;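 further: the enzyme is Sfp with the accession as filed and its product quenches rhodamine fluorescence; 0% = enzyme reaction without inhibitor and -100% = no enzyme wells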
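Compounds were incubated with enzyme (final 15 nM) for 15 min at room temperature before substrate addition started the reaction. Fluorescence at 525 nm excitation, 598 nm emission was recorded immediately and after 30 minutes.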
G9a block – G9a (human) methyltransferase inhibition; AID 504332; 350,000 compounds, 8.8% hits; G9a H3K9 monomethylation, AlphaScreen, 2 h; Q96KQ7; Potency, µM (titrated, usually from 102 µM), for inactives: at the top dose activity, negative = inhibition, actives largely listed as inhibitors; further: on the % scale 0 is the no-effect control and ±100 the full control effect; nearly all actives have a fitted effect of over 75% in size
Target sequence (Q96KQ7 913-1193 limits assumed): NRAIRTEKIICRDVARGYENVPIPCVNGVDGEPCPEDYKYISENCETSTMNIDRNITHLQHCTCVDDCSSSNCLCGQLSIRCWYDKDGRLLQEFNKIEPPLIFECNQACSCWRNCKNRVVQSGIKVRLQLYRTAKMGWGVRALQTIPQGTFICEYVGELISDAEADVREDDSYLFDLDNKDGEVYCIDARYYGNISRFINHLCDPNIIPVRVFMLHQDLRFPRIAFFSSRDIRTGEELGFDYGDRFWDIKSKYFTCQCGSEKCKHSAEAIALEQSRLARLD
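G9a (20 nM) was preincubated 15 min with compound, then reacted 2 h at room temperature with 500 nM biotin-H3K9 peptide and 20 µM SAM. Monomethyl-H3K9 detected by AlphaScreen using anti-H3K9me1 antibody.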
BAZ2B block – inhibitors of human BAZ2B bromodomain; AlphaScreen BAZ2B-H3K14Ac peptide displacement; Potency, µM (top dose mostly 114 µM), for inactives: top-dose activity change, negative = inhibition, usual class: inhibitors; 360,000 compounds, 4.4% hits; AID 504333; further: on the % scale 0 is the no-effect control and ±100 the full control effect; nearly all actives have a fitted effect of over 60% in size
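AlphaScreen displacement of biotin-H3(5-23)K14Ac peptide (50 nM final) from BAZ2B (50 nM final) in PBS pH 7.4, 0.01% Tween-20; complex preformed 30 min RT, then compounds (top 110 uM) 30 min RT, beads 20 min dark.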
JMJD2A Tudor – inhibitors of human JMJD2A Tudor domain. AlphaScreen JMJD2A-Tudor / H3K4me3 peptide binding. Potency, µM (top dose mostly 114 µM), for the others: top-dose activity change, negative = inhibition, actives largely listed as inhibitors. 390,000 compounds, 4.4% hits; further: on the % scale 0 is the no-effect control and ±100 the full control effect; nearly all actives have a fitted effect of over 50% in size
HP1b binding inh – HP1-beta chromodomain-methylated histone interaction inhibition; P83916; AlphaScreen HP1-beta / biotin-H3K9me3 peptide binding; Potency, µM (highest dose often 114 µM), for the others: at the highest dose activity change, negative = inhibition, actives largely listed as inhibitors; 390,000 compounds, 0.56% hits; AID 540317; further: nearly all actives have a fitted effect of over 70% in size
Target sequence (P83916 whole entry, looked up): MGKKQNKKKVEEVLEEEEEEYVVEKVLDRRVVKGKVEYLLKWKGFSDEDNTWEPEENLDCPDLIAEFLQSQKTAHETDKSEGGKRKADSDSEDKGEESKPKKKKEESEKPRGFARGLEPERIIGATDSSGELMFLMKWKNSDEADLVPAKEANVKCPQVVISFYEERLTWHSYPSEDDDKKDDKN
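Compound inhibition of the preformed complex between 50 nM HP1-beta and 50 nM biotinylated H3K9me3 peptide was read by AlphaScreen. Buffer was PBS pH 7.4 with 0.01% Tween-20. Incubations ran 30 min at room temperature, with 10 ug/mL donor/acceptor beads.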
PLK1 PBD block – inhibitors of human PLK1 polo-box domain binding | P53350 | Plk1 PBD binding of FITC phosphopeptide, fluorescence polarization | Potency, µM, for inactives: max response, negative = inhibition, hits mostly inhibitors | 360,000 compounds, 2.8% hits | AID 720504; further: series mostly up to about 57 µM; on the % scale 0 is the no-effect control and ±100 the full control effect; nearly all actives have a fitted effect of over 65% in size
Starred values were filed as active, the others as inactive; ? = inconclusive; . = no result shown; [ ] = dose if it differs, or a comment. Sampled rows, rich in hits. Any-hit rate of the full collection: about 12%. The call rests on the fitted dose curve; in most records, active means well fitted curve in the direction sought with a large enough effect; inconclusive means small, poorly fitted or top-dose-only effect, or another doubt; inactive means no such curve, though single readings can be large; an effect the other way counts as inactive or inconclusive. Potency means the concentration at half of the fitted maximal effect.

SMILES	Sfp PPTase inh	G9a block	BAZ2B block	JMJD2A Tudor	HP1b binding inh	PLK1 PBD block
CN(C)S(=O)(=O)c1ccc2c(c1)c(=O)c(C(=O)NCCCN1CCCCCC1)cn2C	-11%	45µM*	7%	-6%	40%	-4%
CC(=O)Nc1ccc(CN2CCN(c3cccc(C(F)(F)F)c3)CC2)cc1	-28%	?	50µM*	2.5µM*	-50%	-3%
Cc1ccc(NC(=O)CSc2nnc(COc3ccc(Cl)cc3)o2)c(C)c1	.	-6%[59 µM]	-2%	7%	28%	.
COc1cc(C(=O)NCCc2ccc(S(N)(=O)=O)cc2)ccc1OCc1c(C)noc1C	.	-2%[12.7 µM]	1%	-17%	40%	-4%
CCCOc1ccc(OCCNC2CCCC2)cc1	-13%	10µM*	?	89µM*	?	4%
Cc1cc(N2CCCCC2)nc2ccc(NC(=O)/C=C/c3ccc(OCCC(C)C)cc3)cc12	.	-8%[59 µM]	-5%	-30%	-2%	.
Cc1[nH]c2ccccc2c1CCO	-2%	3%[59 µM]	6%	-5%	9%	2%
CC(C=CC(O)=C1C(=O)CNC1=O)=C[C@@H](C)C1OC2(C)OC(C(=O)C3O[C@@]32C)C1C (stereo partly drawn)	.	.	.	.	.	-8%
CC(C)C(=O)N1CCc2cc(-c3csc(N)n3)ccc21	40µM*	?	?	-23%	-22%	24µM*
CCOC(=O)Cc1csc(NC(=O)c2cc(OC)cc(OC)c2)n1	3%	16%[59 µM]	8%	79µM*	25%	-6%
O=C(Cc1cccs1)Nc1nnc(Cc2ccccc2)s1	6%	?	50µM*	50µM*	?	27µM*
O=C1OC(Nc2nc3ccccc3s2)c2ccccc21 (stereo not drawn)	5%	50µM*	-12%	3%	52%	?
CCN(CCNCC(O)COc1ccccc1C(C)C)c1cccc(C)c1 (stereo not drawn)	45µM*	10µM*	28µM*	0.79µM*	?	-3%
COc1cc(F)c(S(=O)(=O)N2CCCN(S(=O)(=O)c3ccc(NC(C)=O)cc3)CC2)c(F)c1	.	.	.	-27%	.	.
CCc1nc2ccc(C(=O)N3CCN(C(C)=O)CC3)cn2c1N(C=O)Cc1ccc(OC)cc1	.	.	.	.	.	-12%
C=CCOc1ccc(C2NC(=S)NC(C)=C2C(=O)c2ccccc2)cc1OC (stereo not drawn)	-10%	40µM*	-12%	-35%	9%	-10%
CNCc1ccccc1Sc1cc(O)ccc1O	22µM*	1µM*	35µM*	18µM*	10µM*	5.3µM*
COC(=O)C1CC23C=CCN4CCC5(c6ccccc6NC15C2C)C43 (stereo not drawn)	4%	40µM*	-24%	?	30%[57 µM]	-24%
Cc1cccc(-n2c(=O)c3c4c(sc3n3c(=S)[nH]nc23)CCC4)c1	?	?	-30%	18µM*	28%	-11%
COc1cc(/C=C/C(=O)Nc2nnc(C(C)(C)C)s2)cc(OC)c1OC	50µM*	4.5µM*	13%	-24%	?	24µM*
COc1ccc(Cl)cc1NC(=O)CN(C)CC(=O)Nc1c(C)n(C)n(-c2ccccc2)c1=O	.	0%[12.7 µM]	-2%	-2%	39%	-15%
CCc1cc2c(=O)c(-c3nc4ccccc4[nH]3)coc2c(CN2CCCCC2)c1O	6%	?	79µM*	-22%	62%	-7%
Cc1cc(=O)n2[nH]c(N)c(N=Nc3ccccc3)c2n1	30%	-9%[59 µM]	0%	-21%	11%	-5%
Cc1ccc(C)c(NC(=O)c2ccc3c(=O)n4c(nc3c2)CCC4)c1	.	22%[12.7 µM]	2%	5%	28%	3%
COc1cc2c(cc1OC)CN(CC(=O)Nc1ccc(S(=O)(=O)N(C)C)cc1)CC2	2%	8%	.	-28%	-3%	-6%
SMILES	Sfp PPTase inh	G9a block	BAZ2B block	JMJD2A Tudor	HP1b binding inh	PLK1 PBD block
CCOc1ccccc1NC(=O)CCNC(=O)C1CCN(S(=O)(=O)c2ccccc2)CC1	.	.	.	.	.	2%
CCOC(=O)C1=C(CC)Nc2ccccc2N=C1NC(=O)c1ccc(S(=O)(=O)N2CCOCC2)cc1	13%	12%	-16%	-10%	57%	4%
c1ccc(CNc2ccc(N3CCOCC3)cc2)cc1	.	.	.	45µM*	?	.
CCCn1cnc2cc(NCc3cccc(OC)c3)ccc21	-1%	-4%[12.7 µM]	?	?	-23%	-9%
Cc1nc2ccccc2nc1OCC(=O)NCc1ccc2c(c1)OCO2	-3%	6%	-5%	?	-11%	2.7µM*
COc1cc(C2C(C(=O)c3ccco3)=C(O)C(=O)N2Cc2cccnc2)cc(OC)c1OC (stereo not drawn)	-9%	.	-35%	89µM*	6%	-3%
CCNS(=O)(=O)c1ccc(Br)c(C(=O)OC(C)C(=O)NCC2CCCCC2)c1 (stereo not drawn)	.	?	7%	-2%	47%	0%
CCN(CC(=O)NC(=O)NCc1ccco1)Cc1nc2ccccc2c(=O)[nH]1	50µM*	?	-36%	-27%	15%	-21%
CCOCCCNC(=O)/C(C#N)=C/c1cc(OC)c(O)c([N+](=O)[O-])c1	-24%	50µM*	?	-23%	-17%	-13%
Cc1noc(C)c1CSc1ccc2ccccc2n1	79µM*	64%[59 µM]	123%	85%	102%	-2%
COc1ccc(C(CCN2CCOCC2)c2c(OC)cc(OC)c3ccc(=O)oc23)cc1 (stereo not drawn)	.	.	.	-15%	11%	-2%
O=C(CS(=O)(=O)c1cn(CC(=O)N2CCOCC2)c2ccccc12)Nc1ccccc1	7%	?	.	9%	44%	8%
O=C(c1cc2nc(-c3ccco3)cc(C(F)(F)F)n2n1)N1CCN(c2ccc(F)cc2)CC1	-16%	-4%[12.7 µM]	-33%	?	0%	-2%
CCOC(=O)c1c(S(=O)(=O)N2CCN(c3cc(Cl)ccc3C)CC2)c(C)n(C)c1C	.	-34%[59 µM]	-5%[57.1 µM]	?	-5%	.
Nc1ccc(Nc2ccccc2N)cc1	3%	?	35µM*	50µM*	?	?
COc1cc(CNCCO)ccc1OCCc1ccccc1	3%	14%	-11%	-14%	25%	-8%
Cc1ccc(CN(Cc2ccco2)C(=S)NCC(=O)NC2CC2)cc1	50µM*	18µM*	-34%	-21%	5%	-12%
O=C(O)CC(O)CC(O)/C=C/c1c(C2CC2)nc2ccccc2c1-c1ccc(F)cc1 (stereo not drawn)	10%	25%[59 µM]	.	.	.	.
CS(=O)(=O)Nc1cccc(NC(=O)C2Cc3c(-c4cccc(F)c4)ccnc3O2)c1 (stereo not drawn)	.	.	.	.	.	-4%
CCc1ccccc1S(=O)(=O)Cc1ccc(C(=O)N2CCN(c3ccccn3)CC2)o1	?	79µM*	-3%	-7%	66%	-3%

Compound activity: PubChem, National Center for Advancing Translational Sciences (NCATS)
